An excerpt weighted towards active compounds, which were near 3.5% of everything screened.
MITF inh = blocks human microphthalmia-associated transcription factor; O75030; hit rate 0.91% among 650,000; inhibition, % at 2.6 µM; AlphaScreen MITF homodimerization, bead proximity signal; in the data active = inhibition above about 50%;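 also: 0% = vehicle wells with protein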
GPR151 activ = human GPR151 activation; Q8TDV0; AID 1508602; PathHunter beta-arrestin GPR151 cells, luminescence; hit rate 1% among 650,000; activation, % at 11.2 µM; in the data active = activation above about 4.9%;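 also: 0% = median of compound wells and 100% = cells with positive control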
Target sequence (Q8TDV0 whole entry, looked up): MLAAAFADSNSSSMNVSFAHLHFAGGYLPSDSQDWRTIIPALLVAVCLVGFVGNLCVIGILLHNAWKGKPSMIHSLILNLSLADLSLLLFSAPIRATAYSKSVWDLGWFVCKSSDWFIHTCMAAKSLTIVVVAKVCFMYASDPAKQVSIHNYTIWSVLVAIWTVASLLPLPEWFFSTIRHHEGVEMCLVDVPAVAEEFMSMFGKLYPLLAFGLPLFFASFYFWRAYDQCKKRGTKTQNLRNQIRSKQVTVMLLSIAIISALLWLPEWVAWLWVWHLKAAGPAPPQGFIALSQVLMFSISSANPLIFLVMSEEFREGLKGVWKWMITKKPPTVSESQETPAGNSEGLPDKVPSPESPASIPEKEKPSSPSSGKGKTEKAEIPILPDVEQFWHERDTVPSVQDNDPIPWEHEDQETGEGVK
TEAD-YAP block = TEAD-YAP interaction inhibition; HEK-TIYL cells, TEAD-Gal4/YAP UAS-luciferase luminescence; inhibition, % at 9.12 µM; hit rate 1.4% among 640,000; in the data active = inhibition above about 32%;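 also: 0% = median of test compound wells and 100% = reference inhibitor wells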
FBW7 activator = human FBW7 E3 ligase activation, primary screen. hit rate 0.13% among 650,000. Q969H0. normalized activity (activation), % at 26.1 µM. AlphaScreen FBW7–phospho-cyclin E peptide binding, activator screen. AID 1259310; in the data active = normalized activity above about 1.9%;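 also: purified mutant Fbw7 with reduced substrate affinity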
* hit, by the source's call; ! = not active in a repeat.

SMILES	MITF inh	GPR151 activ	TEAD-YAP block	FBW7 activator
O=C(N/N=C/c1ccc(F)cc1)c1ccccc1Br	5	-1	-34	0
Cc1ccc(S(=O)(=O)NCc2ccncc2)cc1C	4	2	41*	0
CN1CCCN(Cc2ccc(Cl)c(Cl)c2)CC1	32	0	9	0
Clc1ccc(-n2ncc3c(N4CCCCCC4)ncnc32)cc1	-6	4	90*	0
Cn1ccnc1SCC(=O)NCCC(c1ccccc1)c1ccccc1	5	-1	2	0
Cc1ccc2nc(C)c(C(=O)N3CC(C)CC(C)C3)n2c1 (stereo not given)	6	-1	-1	2.1*
Cc1ccnc(NC(c2ccc(F)cc2)c2ccc3cccnc3c2O)c1 (stereo not given)	17	-1	73*	-2
Cc1ccc(N2C(=O)c3cc(N4CCOCC4)c([N+](=O)[O-])cc3C2=O)cc1	15	-1	3	0
Clc1ccc(-n2cc(-c3ccccc3)c3c(NCCCN4CCOCC4)ncnc32)cc1	3	0	3	0
CCCCN(C)C(=O)Cn1ncc2c1-c1cc(C)ccc1OC2	0	0	2	0
COc1ccc(OC)c(/C=C2\SC(N)=NC2=O)c1	58*	1	-21	0
CC(=O)N(C(C)=O)c1ccc(-c2cnc(-c3ccc(N(C(C)=O)C(C)=O)cc3)nc2)cc1	5	1	0	0
CCC(C)(C)NC(=O)C1CCN(S(=O)(=O)c2ccc(C)cc2)CC1	-2	1	74*	0
CC(=O)C1=C(c2ccc3c(c2)CCCC3)N(C(C)=O)n2cnnc2S1	9	2	38*	0
COC(=O)c1c(NC(=O)c2ccc(Cl)cc2)sc2c1CCN(C(C)=O)C2	-16	0	13	3.3*
COc1ccc(-c2nn(CCC#N)cc2/C=N/O)cc1OC	12	-1	-11	1
O=C(NCCOc1ccccc1)c1csc(Nc2ccc(-n3ccnc3)cc2)n1	15	2	45*	0
COc1ccc2c(c1)C(C)CC(C)(C)N2C(=O)CSc1ncccn1 (stereo not given)	2	1	-2	0
Cc1c(Br)c([N+](=O)[O-])nn1CC(=O)Nc1sc2c(c1C#N)CCC(C)C2 (stereo not given)	8	0	4	0
CSc1ccc(-c2ccc(C(=O)NCc3ccco3)c(N(C)CCN(C)C)n2)cc1	4	0	-11	0
O=C1Nc2ccccc2/C1=N\N=C\c1ccc(O)c(O)c1O	58*	0	0	0
CCOc1ccc(S(=O)(=O)NCCC(=O)OC(C)C(=O)N2CCc3ccccc32)cc1 (stereo not given)	14	-1	10	0
COc1ccccc1N1C(=O)CC(S/C(N)=N/N=C(\C)c2ccc(O)cc2)C1=O (stereo not given)	82*	0	-7	0
Cn1c(Nc2nc(NCc3nc4ccccc4[nH]3)c3ncn(-c4ccsc4)c3n2)nc2ccccc21	12	0	22	0
COc1ccc(C(Nc2cccc(C)n2)c2ccc3ccc(C)nc3c2O)cc1C (stereo not given)	4	-2	42*	0
SMILES	MITF inh	GPR151 activ	TEAD-YAP block	FBW7 activator
CC(=O)c1ccc(NC(=O)c2noc3c2CCC3)cc1	25	-3	80*	0
Cc1ncc2c(NCCc3ccccc3)nc3ccccc3n12	3	-2	-14	0
CNC(=O)c1cncnc1Nc1cc(NC(=O)Cc2ccc(OC)cc2)ncc1C(F)(F)F	7	1	54*	0
O=C(Nc1cc(-c2ccccc2OCc2ccccc2)ccn1)C1CCOC1 (stereo not given)	11	0	89*	0
COc1cc(OC)c(NS(=O)(=O)c2cc3c(cc2C)N(C)CCO3)cc1Cl	4	3	-4	0
COc1ccc(C(=O)Nc2sc3c(c2C(=O)O)CCC3)cc1	-3	0	40*	0
Cc1cccc(-n2c(C)cn3c4c(=O)n(Cc5ccccc5)c(=O)n(C)c4nc23)c1	6	0	-2	0
COc1ccc(CCNc2nc(Nc3nccc4ccccc34)nc3c2ncn3C2CCCCC2)cc1	4	-1	33*	0
CCOC(=O)c1cc(-c2ccccc2)sc1/N=C/c1c(O)n(C)c(=O)n(C)c1=O	10	-1	-14	0
COc1ccc(NC(=S)c2ccccn2)cc1	2	-11	60*	0
CCc1ccc2nc3sc(C(=O)NCc4ccco4)c(N)c3cc2c1	41	-1	53*	0
Cc1ccc(NC(=O)CSc2nc3ccccc3c(=O)n2NC(=O)c2ccc(F)cc2)cc1Cl	9	-4	57*	1
CSCc1ccc(C(=O)NC2CCCCCC2)cc1	-4	-6	47*	0
COc1cccc(/C=N/NC(=O)c2nnn(-c3nonc3N)c2-c2ccccc2)c1O	18	-1	15	0
Cc1cc2c(cc1C)C(c1cccc(Cl)c1)CC(=O)N2 (stereo not given)	-11	0	37*	0
O=C(Nc1nncs1)c1ncoc1-c1cccs1	-16	-1	8	0
Cc1ccc2oc(-c3ccc(N4CCC(C)CC4)c([N+](=O)[O-])c3)nc2c1	14	-2	93*	0
COc1ccc(-c2c(C(F)(F)F)oc3cc(OC(=O)c4ccc(F)cc4)ccc3c2=O)cc1OC	-3	0	-1	0
Cc1csc2n1c(C(=O)c1ccccc1)c(C)[n+]2-c1ccc(Br)cc1	6	-1	14	0
O=C(CSc1nc2ccccc2c2nc(-c3ccccc3)nn12)c1ccc(O)c(O)c1	24	2	44*	0
CCOc1cc(C2C(C(=O)OCCOc3ccccc3)=C(C)NC3=C2C(=O)CC(c2ccccc2)C3)cc(Br)c1O (stereo not given)	1	1	17	1
N[C@H](Cc1cccc(F)c1)c1nc2ncc(-c3ccncc3)cc2[nH]1	11	0	48*	-1
CC(=O)c1cccc(NC(=O)CSc2nnc3c4ccccc4n(CCc4ccccc4)c3n2)c1	2	2	40*	0
COc1ccc(NC(=O)c2cccc(N3C(=O)C4CC=CCC4C3=O)c2)c(OC)c1 (stereo not given)	-7	-2	0	0
NC(=O)c1c(NC(=O)CSc2nc(-c3ccccc3)cn2N)sc2c1CCC2	-2	1	36*	0
Nc1nnc(SCC(=O)N2N=C(c3ccc4ccccc4c3)CC2c2ccccc2)s1 (stereo not given)	0	-2	51*	0
Fc1cccc2c1NC(c1ccc(Br)cc1)C1CC=CC21 (stereo not given)	1	0	19	0
